From ChEMBL document CHEMBL2218924, “A broad activity screen in support of a chemogenomic map for kinase signalling research and drug discovery” (Biochem J, 2013)

What was measured:
[1] = target: Serine/threonine-protein kinase SIK1 (Homo sapiens) (UniProt P57059); conditions: at 10 µM
[2] = target: Serine/threonine-protein kinase 33 (Homo sapiens) (UniProt Q9BYT3); conditions: at 1 µM
[3] = target: Serine/threonine-protein kinase 33 (Homo sapiens) (UniProt Q9BYT3); conditions: at 10 µM
[4] = target: Tyrosine-protein kinase SYK (Homo sapiens) (UniProt P43405); conditions: at 10 µM
[5] = target: T1, Mitogen-activated protein kinase kinase kinase 7 (Homo sapiens) (UniProt O43318); conditions: at 1 µM
T1 sequence (whole entry): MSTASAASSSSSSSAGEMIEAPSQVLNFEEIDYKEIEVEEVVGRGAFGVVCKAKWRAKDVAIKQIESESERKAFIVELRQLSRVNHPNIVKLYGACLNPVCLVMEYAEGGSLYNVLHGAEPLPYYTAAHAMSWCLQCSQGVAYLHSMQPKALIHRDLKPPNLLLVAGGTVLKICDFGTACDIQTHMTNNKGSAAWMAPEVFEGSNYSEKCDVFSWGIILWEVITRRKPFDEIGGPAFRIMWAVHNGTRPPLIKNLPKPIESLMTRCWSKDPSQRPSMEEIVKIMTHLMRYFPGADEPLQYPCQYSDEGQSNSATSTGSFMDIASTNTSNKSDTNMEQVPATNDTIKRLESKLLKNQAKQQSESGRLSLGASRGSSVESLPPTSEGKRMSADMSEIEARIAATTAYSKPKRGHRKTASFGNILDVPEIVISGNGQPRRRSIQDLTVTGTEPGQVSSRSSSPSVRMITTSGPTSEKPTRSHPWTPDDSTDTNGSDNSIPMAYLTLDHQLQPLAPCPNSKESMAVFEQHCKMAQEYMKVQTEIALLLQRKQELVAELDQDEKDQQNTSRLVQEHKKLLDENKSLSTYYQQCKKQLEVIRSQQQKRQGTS

[6] = target: T1, Mitogen-activated protein kinase kinase kinase 7 (Homo sapiens); conditions: at 10 µM
[7] = target: T2, Serine/threonine-protein kinase TAO1 (Homo sapiens) (UniProt Q7L7X3); conditions: at 1 µM
T2 sequence (whole entry): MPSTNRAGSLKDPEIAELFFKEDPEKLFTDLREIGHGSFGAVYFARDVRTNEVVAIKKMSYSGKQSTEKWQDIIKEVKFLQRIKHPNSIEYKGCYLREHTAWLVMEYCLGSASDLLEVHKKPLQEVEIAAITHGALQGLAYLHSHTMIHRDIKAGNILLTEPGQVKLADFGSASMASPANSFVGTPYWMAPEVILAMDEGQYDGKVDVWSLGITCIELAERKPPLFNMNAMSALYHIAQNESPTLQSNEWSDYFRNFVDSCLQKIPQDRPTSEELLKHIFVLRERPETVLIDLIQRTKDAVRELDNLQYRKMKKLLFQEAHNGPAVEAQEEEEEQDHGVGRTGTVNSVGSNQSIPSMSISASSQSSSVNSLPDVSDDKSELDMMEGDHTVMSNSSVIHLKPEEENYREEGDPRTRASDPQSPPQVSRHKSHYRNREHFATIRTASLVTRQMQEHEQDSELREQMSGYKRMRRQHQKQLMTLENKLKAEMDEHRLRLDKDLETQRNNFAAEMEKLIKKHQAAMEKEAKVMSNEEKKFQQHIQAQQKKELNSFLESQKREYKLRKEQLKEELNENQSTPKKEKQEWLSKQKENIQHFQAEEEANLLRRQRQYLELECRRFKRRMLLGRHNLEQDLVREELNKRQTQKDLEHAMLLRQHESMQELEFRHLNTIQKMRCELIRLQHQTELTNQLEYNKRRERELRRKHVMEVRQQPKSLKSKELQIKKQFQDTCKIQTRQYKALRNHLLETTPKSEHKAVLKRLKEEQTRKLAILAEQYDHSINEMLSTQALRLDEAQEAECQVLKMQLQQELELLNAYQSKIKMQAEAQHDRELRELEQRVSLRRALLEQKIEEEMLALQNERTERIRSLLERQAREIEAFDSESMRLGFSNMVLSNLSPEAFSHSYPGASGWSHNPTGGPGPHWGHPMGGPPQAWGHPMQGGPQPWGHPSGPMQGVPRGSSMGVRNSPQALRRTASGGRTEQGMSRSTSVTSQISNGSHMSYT

[8] = target: T2, Serine/threonine-protein kinase TAO1 (Homo sapiens); conditions: at 10 µM
[9] = target: T3, Serine/threonine-protein kinase TAO2 (Homo sapiens) (UniProt Q9UL54); conditions: at 1 µM
T3 sequence (whole entry): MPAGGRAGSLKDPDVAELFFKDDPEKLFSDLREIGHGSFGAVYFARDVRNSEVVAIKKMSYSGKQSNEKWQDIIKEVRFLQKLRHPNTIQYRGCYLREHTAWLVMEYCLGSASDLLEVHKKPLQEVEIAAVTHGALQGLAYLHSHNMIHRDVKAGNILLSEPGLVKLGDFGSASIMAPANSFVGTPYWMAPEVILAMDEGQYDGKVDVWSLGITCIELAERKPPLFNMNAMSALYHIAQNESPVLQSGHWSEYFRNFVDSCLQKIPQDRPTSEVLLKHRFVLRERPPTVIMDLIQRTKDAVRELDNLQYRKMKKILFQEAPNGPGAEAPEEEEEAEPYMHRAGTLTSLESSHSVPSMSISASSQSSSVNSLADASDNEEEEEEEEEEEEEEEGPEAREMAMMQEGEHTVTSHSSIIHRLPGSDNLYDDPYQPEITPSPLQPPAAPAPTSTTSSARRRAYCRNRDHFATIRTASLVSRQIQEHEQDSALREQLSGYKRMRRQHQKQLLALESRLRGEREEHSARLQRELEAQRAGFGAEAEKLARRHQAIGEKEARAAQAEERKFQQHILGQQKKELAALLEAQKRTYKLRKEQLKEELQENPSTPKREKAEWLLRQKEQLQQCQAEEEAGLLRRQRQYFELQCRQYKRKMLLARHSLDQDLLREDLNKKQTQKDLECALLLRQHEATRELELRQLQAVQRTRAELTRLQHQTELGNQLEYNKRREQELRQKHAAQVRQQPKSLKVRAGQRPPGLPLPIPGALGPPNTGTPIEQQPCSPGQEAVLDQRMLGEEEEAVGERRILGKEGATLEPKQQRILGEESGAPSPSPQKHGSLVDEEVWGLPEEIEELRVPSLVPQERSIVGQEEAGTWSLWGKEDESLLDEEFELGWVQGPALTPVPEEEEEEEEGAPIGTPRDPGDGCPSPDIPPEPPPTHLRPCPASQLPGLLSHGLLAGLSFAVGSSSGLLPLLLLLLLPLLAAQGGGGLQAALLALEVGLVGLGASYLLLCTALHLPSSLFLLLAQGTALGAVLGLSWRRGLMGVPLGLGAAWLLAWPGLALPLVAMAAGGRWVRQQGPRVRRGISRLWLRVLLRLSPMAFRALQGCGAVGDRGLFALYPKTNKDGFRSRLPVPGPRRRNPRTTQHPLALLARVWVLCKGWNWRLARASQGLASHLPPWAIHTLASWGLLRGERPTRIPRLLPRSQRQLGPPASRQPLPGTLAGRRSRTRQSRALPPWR

[10] = target: T3, Serine/threonine-protein kinase TAO2 (Homo sapiens); conditions: at 10 µM
[11] = target: T4, Serine/threonine-protein kinase TAO3 (Homo sapiens) (UniProt Q9H2K8); conditions: at 1 µM
T4 sequence (whole entry): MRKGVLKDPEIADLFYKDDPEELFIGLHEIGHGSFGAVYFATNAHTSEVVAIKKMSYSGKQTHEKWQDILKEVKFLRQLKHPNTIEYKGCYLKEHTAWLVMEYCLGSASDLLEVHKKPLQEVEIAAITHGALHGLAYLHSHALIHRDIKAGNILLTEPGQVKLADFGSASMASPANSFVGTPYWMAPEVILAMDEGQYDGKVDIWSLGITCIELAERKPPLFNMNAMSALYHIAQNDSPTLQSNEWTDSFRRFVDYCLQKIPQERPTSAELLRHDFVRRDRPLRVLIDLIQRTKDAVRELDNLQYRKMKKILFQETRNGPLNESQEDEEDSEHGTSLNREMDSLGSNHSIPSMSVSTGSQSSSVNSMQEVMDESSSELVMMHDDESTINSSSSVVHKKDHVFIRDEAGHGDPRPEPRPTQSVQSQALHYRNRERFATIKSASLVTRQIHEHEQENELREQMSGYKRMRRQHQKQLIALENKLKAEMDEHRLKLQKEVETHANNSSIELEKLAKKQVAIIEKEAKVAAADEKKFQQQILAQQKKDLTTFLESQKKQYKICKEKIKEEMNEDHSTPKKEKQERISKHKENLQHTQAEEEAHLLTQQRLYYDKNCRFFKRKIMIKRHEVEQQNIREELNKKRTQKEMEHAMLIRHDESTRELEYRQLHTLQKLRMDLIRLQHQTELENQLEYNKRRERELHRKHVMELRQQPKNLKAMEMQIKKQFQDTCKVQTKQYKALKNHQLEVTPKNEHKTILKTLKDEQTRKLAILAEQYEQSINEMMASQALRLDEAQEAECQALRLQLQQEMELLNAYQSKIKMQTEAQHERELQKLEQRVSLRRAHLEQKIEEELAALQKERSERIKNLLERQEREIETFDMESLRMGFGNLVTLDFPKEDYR

[12] = target: T4, Serine/threonine-protein kinase TAO3 (Homo sapiens); conditions: at 10 µM
[13] = target: T5, Serine/threonine-protein kinase TBK1 (Homo sapiens) (UniProt Q9UHD2); conditions: at 1 µM
T5 sequence (whole entry): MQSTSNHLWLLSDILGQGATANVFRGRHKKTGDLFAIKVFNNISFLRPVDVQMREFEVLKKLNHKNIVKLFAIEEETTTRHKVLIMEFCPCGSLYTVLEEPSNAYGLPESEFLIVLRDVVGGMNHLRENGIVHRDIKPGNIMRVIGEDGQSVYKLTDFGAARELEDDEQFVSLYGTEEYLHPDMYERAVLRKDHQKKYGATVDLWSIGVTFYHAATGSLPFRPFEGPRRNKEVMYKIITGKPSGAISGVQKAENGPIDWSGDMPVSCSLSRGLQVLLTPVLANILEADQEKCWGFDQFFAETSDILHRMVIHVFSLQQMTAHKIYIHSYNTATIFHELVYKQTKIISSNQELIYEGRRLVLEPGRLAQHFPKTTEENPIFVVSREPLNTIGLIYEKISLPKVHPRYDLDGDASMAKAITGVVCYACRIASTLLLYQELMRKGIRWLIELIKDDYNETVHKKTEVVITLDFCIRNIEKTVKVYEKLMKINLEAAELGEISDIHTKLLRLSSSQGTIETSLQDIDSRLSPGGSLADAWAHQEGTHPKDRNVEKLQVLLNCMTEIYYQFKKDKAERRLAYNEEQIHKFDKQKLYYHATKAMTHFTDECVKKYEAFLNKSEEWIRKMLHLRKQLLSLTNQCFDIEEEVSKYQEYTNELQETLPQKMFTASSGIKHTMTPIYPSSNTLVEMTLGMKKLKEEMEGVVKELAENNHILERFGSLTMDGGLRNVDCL

[14] = target: SRSF protein kinase 2 (Homo sapiens) (UniProt P78362); conditions: at 1 µM
Chain of SRSF protein kinase 2 (Homo sapiens) (P78362 whole entry, looked up): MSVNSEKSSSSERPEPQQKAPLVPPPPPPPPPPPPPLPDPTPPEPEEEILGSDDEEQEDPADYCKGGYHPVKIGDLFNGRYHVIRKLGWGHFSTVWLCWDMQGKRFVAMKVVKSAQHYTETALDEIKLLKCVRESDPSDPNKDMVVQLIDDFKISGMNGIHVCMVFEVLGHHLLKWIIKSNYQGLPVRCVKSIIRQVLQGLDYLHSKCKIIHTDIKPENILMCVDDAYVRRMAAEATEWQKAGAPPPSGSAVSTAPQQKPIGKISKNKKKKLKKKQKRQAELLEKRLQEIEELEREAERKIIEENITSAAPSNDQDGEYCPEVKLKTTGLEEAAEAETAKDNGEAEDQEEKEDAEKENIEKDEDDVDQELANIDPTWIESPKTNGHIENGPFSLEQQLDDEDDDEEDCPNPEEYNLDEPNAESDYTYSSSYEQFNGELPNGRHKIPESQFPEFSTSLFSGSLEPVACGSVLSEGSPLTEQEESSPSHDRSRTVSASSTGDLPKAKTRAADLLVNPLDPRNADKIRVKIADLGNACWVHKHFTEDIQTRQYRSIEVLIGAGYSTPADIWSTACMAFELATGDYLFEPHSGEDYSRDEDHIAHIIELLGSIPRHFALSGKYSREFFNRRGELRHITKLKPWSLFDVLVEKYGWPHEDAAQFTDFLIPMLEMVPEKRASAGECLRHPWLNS

[15] = target: SRSF protein kinase 2 (Homo sapiens) (UniProt P78362); conditions: at 10 µM
[16] = target: Serine/threonine-protein kinase PLK2 (Homo sapiens) (UniProt Q9NYY3); conditions: at 1 µM
Chain of Serine/threonine-protein kinase PLK2 (Homo sapiens) (Q9NYY3 whole entry, looked up): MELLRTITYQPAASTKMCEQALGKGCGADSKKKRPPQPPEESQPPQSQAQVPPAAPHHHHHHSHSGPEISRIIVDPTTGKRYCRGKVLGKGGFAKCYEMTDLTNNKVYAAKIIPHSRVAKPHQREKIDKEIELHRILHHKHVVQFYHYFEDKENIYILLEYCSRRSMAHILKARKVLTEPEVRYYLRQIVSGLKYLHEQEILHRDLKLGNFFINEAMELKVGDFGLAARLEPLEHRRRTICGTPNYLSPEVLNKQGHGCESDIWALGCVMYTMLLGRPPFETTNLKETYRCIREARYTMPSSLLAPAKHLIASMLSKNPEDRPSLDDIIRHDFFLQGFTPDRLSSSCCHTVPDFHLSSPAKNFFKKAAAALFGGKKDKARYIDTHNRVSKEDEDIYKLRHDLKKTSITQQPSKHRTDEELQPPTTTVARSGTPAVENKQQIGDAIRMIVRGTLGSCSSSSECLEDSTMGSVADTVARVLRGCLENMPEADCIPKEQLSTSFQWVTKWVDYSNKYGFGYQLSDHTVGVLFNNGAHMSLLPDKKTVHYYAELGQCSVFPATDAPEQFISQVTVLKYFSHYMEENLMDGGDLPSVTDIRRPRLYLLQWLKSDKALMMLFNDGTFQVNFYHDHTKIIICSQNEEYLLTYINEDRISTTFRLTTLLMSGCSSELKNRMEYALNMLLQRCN

[17] = target: Serine/threonine-protein kinase PLK2 (Homo sapiens) (UniProt Q9NYY3); conditions: at 10 µM
[18] = target: Tyrosine-protein kinase SYK (Homo sapiens) (UniProt P43405); conditions: at 1 µM

Chain of Serine/threonine-protein kinase 33 (Homo sapiens) (Q9BYT3 whole entry, looked up): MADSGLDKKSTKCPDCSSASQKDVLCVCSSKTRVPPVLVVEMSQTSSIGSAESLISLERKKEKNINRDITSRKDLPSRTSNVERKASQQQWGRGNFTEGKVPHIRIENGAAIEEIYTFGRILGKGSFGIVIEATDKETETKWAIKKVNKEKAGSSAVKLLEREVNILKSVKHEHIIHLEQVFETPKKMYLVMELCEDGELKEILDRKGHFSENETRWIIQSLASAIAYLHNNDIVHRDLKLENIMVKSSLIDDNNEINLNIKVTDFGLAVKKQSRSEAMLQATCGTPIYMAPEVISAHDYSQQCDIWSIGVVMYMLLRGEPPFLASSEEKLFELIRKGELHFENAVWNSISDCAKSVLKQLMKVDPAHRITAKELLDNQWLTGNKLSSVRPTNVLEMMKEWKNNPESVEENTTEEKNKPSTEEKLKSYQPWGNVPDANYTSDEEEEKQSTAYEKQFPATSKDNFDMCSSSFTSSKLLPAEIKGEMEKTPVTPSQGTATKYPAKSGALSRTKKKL
Chain of Serine/threonine-protein kinase SIK1 (Homo sapiens) (P57059 whole entry): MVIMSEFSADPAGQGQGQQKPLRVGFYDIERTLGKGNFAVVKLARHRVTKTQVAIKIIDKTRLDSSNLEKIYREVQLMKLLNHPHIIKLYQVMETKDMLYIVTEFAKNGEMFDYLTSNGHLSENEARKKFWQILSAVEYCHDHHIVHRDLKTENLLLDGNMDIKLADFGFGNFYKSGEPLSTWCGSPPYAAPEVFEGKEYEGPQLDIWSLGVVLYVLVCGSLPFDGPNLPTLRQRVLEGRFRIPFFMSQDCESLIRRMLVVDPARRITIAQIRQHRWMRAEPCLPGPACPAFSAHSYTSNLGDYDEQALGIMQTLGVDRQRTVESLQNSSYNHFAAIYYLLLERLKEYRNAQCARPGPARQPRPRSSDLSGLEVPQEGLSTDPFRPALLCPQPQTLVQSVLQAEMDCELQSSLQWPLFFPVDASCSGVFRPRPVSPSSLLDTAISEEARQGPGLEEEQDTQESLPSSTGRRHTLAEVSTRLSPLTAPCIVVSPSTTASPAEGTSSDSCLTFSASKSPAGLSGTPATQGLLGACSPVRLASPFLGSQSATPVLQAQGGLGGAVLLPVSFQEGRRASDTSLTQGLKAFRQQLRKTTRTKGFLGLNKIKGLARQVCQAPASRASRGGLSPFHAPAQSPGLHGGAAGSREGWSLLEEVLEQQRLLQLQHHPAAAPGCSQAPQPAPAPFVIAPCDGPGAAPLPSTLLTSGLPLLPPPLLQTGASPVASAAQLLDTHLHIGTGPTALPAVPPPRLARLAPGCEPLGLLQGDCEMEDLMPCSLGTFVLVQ

SMILES | residual activity [1] [%] | residual activity [2] [%] | residual activity [3] [%] | residual activity [4] [%] | residual activity [5] [%] | residual activity [6] [%] | residual activity [7] [%] | residual activity [8] [%] | residual activity [9] [%] | residual activity [10] [%] | residual activity [11] [%] | residual activity [12] [%] | residual activity [13] [%] | residual activity [14] [%] | residual activity [15] [%] | residual activity [16] [%] | residual activity [17] [%] | residual activity [18] [%]
CC(C)[C@H](CO)Nc1nc(Nc2cc(N)cc(Cl)c2)c2ncn(C(C)C)c2n1 | 18 | 96 | 62 | 73 | 85 | 30 | 92 | 52 | 88 | 73 | 93 | 54 | 97 | – | – | – | – | –
NC(=O)c1ccc(-c2nc(-c3ccc4c(c3)OCCO4)c(-c3ccccn3)[nH]2)cc1 | – | – | – | – | – | – | 96 | 80 | 100 | 93 | – | – | 83 | 91 | 95 | 93 | 100 | –
O=C1NC(=O)C(c2cn(CCCn3ccnc3)c3ccccc23)=C1Nc1ccccc1 | 36 | 75 | 32 | 67 | – | 66 | – | 37 | – | – | 63 | 19 | 22 | – | – | – | – | 105
O=c1cc(N2CCOCC2)oc2c(-c3ccccc3)cccc12 | – | – | 78 | – | – | – | – | – | – | – | – | – | 68 | – | – | – | – | –
O=C1Cc2c([nH]c3ccc(Br)cc23)-c2ccccc2N1 | 36 | 97 | 81 | 25 | 81 | 68 | 76 | 28 | – | – | – | – | 53 | – | – | 99 | 91 | 72
